Here are results for 47 compounds from PubChem BioAssay AID588334 (Broad Institute, 2011).

The structures appear in SMILES notation. Hit rate of the full screen: of about 300,000 compounds, about 2,300 (0.77%) were called active. For the sample, actives were picked, then their nearest neighbours and some compounds at random. A number with no mark means an inactive call.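 How the source made its calls: active means mean activation of at least 80% with every replicate also reaching 80%; inconclusive means mean reaches 80% but some replicate falls short; inactive means the rest.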

This test can be described thus: activators of MITF-driven TRPM1 promoter reporter, primary screen, cell-based, SK-MEL-5, luciferase, single point (AID 588334).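 Further: 0% = neutral control wells and 100% = parthenolide positive control wells.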 The settings on record: SK-MEL-5 TRPM1-promoter luciferase, 24 h; at 12.5 µM; hits give high values; % of positive control, neutral wells = 0.
Regarding `COc1ccccc1OCc1ccc(C(=O)N2CCN(C)CC2)o1`, the activation was 1.8%. For the compound `O=C(Nc1ccc(N2CCCC2=O)cc1)c1cncc(Br)c1`, the activation is 114% (active). For the compound `Cc1ccccc1OCC(=O)Nc1ccc(N2CCN(C(=O)C(C)C)CC2)c(Cl)c1`, the activation is -59.2%.

Take `C=CCn1c(SCn2nnc3ccccc3c2=O)nnc1-c1ccc(Cl)cc1`: the activation is -11%. With `O=C1NC[C@@H](c2ccccc2)OC(=O)[C@H](Cc2ccc(F)cc2)CC/C=C/C[C@H]1CC(=O)N(CCO)Cc1ccccc1`, the activation is -2.43%.

`Oc1ccc(-n2nnnc2SCc2c(F)cccc2Cl)cc1`: the activation was 0.316%. Under `Cc1sc(NC(=O)c2ccc3ncsc3c2)c(C(N)=O)c1C` stands 103% (active); under `O=C1c2ccccc2C(=O)N1CCCCCCN1C(=O)c2ccccc2C1=O`, -10.4%; under `O=C(O)c1ccc(Cn2cnc3c(=S)nc[nH]c32)cc1`, 6.13%. Under `COc1ccc([C@H]2CC(=O)C=C(/C=C/c3ccc(Cl)cc3)C2)cc1` stands 55.4%.

As for `CSc1ccccc1OCc1cc(C(=O)N2C[C@H]3CC[C@H]2C3)no1`, the activation was 91.7% (active). For the compound `Cc1ccc(OCCNC(=O)c2cccc(S(=O)(=O)N3CCN(Cc4ccccc4)CC3)c2)cc1`, the activation is -0.856%. Take `COCCCNC(=S)NC(=O)c1ccccc1`: the activation was 17.9%.

Take `Cc1ccc(NC(=O)C2CCC(C(C)(C)C)CC2)cc1S(=O)(=O)N1CCOCC1` (configuration not stated): the activation was -5.55%. The value for `Cc1ccc(C(=O)Nc2ccccc2-c2ccccc2)cc1S(=O)(=O)Nc1ccccc1` was 3.07%; that for `COC(=O)CCC(=O)N1CCCC(CO)(Cc2ccccc2)C1` (configuration not stated) was 94.6% (active); that for `CCOc1ccc(C(=O)Nc2cccc(-c3ccc4nncn4n3)c2)cc1` was 52.8%. In the case of `CC(C)CNC(=S)NC(=O)c1ccc(Cl)cc1`, the activation is 112% (active). For the compound `CC(C)(C)c1nnc2sc(SCC(O)=C(C#N)c3nc4ccccc4[nH]3)nn2c1=O`, the activation is 7.19%. As to `O=C(OCc1ccccc1F)c1ccc2c(c1)OCCO2`, the activation is 126% (active). For `CC(C)(C)OC(=O)N(Cc1ccccc1)Cc1ccc(OCc2cccc(NC(=O)c3ccccc3)c2)cc1`, the activation was -13.4%. The value for `O=C(Nc1cccc(S(=O)(=O)N2CCCCC2)c1)c1cncc(Br)c1` was -5.18%. On to `O=S(=O)(Nc1ccc2ccccc2c1)N1CCCCC1`, for which the activation is 3.28%. Under `O=[N+]([O-])c1cccc(C2=NCCS2)c1` stands -11.6%; under `CN(C)C(CNC(=O)c1cc2ccccc2o1)c1ccccc1` (configuration not stated), 1.76%. As for `COc1ccc(N=Nc2ccc(O)c(P(=O)(c3ccccc3)c3ccccc3)c2)cc1`, the activation was 5.85%. Under `Cc1c(NC(=O)c2cc(-c3ccc(Br)cc3)on2)c(=O)n(-c2ccccc2)n1C` stands 6.12%. The value for `O=C(NCCC1=CCCCC1)c1ccc(Cl)c([N+](=O)[O-])c1` was 31.3%. Turning to `O=C(COC(=O)c1ccco1)NCc1ccc(Cl)cc1`, the activation is -14.2%. Under `C/C(=C\C(=O)c1cccnc1)Nc1ccc(C)c(C)c1` stands 104% (active); under `CCOc1ccccc1/C=N/Nc1nc2ccccc2o1`, 13.3%. Under `O=c1c2ccccc2c(-c2ccc(F)cc2)nn1-c1ccc(C(F)(F)F)cc1` stands -11.9%; under `Cc1cc(C(=O)N/N=C\C(Br)=C\c2ccccc2)c(C)o1`, 15.4%; under `Cc1ccc(NC(=S)Nc2ncccc2C)c(C)c1`, 92.2% (active).

As for `CC(C)c1ccc(NC(=O)Cn2ncc3ccccc32)cc1`, the activation was 93% (active). The value for `Cc1cccc(N2O[C@H]3C=CC2CCCC3)n1` was 63.6%; that for `Cc1nc2cc(NC(=O)NCc3ccccc3)ccc2o1` was 14.2%. `Cc1ccc(NC(=O)c2oc(=O)c3ccccc3c2-c2ccccc2)c(C)c1`: the activation is -8.24%. Turning to `NN=C(NN=Cc1ccccc1)c1ccccc1`, the activation was 35.2%. The value for `C[C@H](CO)N1C[C@H](C)[C@H](CN(C)CC2CC2)Oc2ccc(NC(=O)CCN3CCOCC3)cc2C1=O` was 4.29%; that for `CC(C)n1cnc2c(NCc3ccccc3)cc(OCC3CCN(C)CC3)cc21` was -31%; that for `CCCCn1nc(C(=O)N2CCc3ccccc32)c2ccccc2c1=O` was -15.9%. The value for `COc1ccc(C2=Nn3c(nnc3-c3ccccc3OC)SC2)cc1OC1CCCC1` was -62.2%; that for `CCOc1ccc(C(=O)Nc2cccc(SC)c2)cc1` was 84.3% (active). The value for `CNN/C(N=Cc1ccc([N+](=O)[O-])s1)=N\S(=O)(=O)c1cc(C)c(Cl)cc1SCc1ccccc1` was -22.7%; that for `CCN(CC(=O)Nc1c(F)cccc1F)C(=O)Cc1cccs1` was 11.6%. Regarding `O=C(c1ccc(F)cc1)N1CCCC(c2nc(-c3cccs3)no2)C1` (configuration not stated), the activation was -6.36%.
